In PubChem BioAssay (NCI):
The panel holds about 83,000 compounds, 20% with a hit somewhere; the sample as a whole holds those more often.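 Compound tested at a single concentration for 48 hours in 96-well plates; a percent growth value below 10 was scored as active.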 A number with no mark means an inactive call. The source made the active and inactive calls.

Tested on: NCI/ADR-RES ovarian
Assay: NCI-60 one-dose screen, 48 h (100 = growth as untreated, 0 = no growth, -100 = all killed)
Conditions: 10 µM unless noted
Description: Growth inhibition of the NCI/ADR-RES human […] tumor cell line is measured as a screen for anti-cancer activity. Cells are grown in 96 well plates and exposed to the test compound for 48 hours. Compounds are tested at a single concentration, which is 10^-5 M for most compounds. The reported endpoint is percent growth (GI% or GIPRCNT), where numbers from 0 - 100% represent growth inhibition, and numbers from -100% - 0 represent cell death. For example, a value of 40 represents 60% growth inhibition. A value of 0 means no net growth occurred over the course of the experiment. A value of -40 indicates 40% of cells at the beginning of the experiment died by the end of the experiment. A value of -100 means all cells are dead at the end of the experiment.
NCI-60 Human Tumor Cell Lines Screen was performed using the standard one-dose NCI protocol, which is described in more detail at https://dtp.cancer.gov/discovery_development/nci-60/default.htm.
Compounds with GIPRCNT values below 10 were considered active. Activity score was based on GIPRCNT using the following formula: […]
Score is 0 for GIPRCNT values of 100 or above, 50 for GIPRCNT values of 0, and 100 for GIPRCNT values of -100.

Row | Compound | growth
1 | Fc1cc2c(cc1Cl)N(c1ncnc3ccc(-c4cnc5cnccn45)cc13)CC2 | 86.8%
2 | O=C1/C(=C/c2ccccc2[N+](=O)[O-])Oc2ccc(O)c(O)c21 | 37.6%
3 | CC1(C)C2CC1C1(/C=N/NC(N)=S)C(C2)C(C#N)(C#N)C1(C#N)C#N (stereo not given) | 93.5%
4 | COC(=O)Nc1ccc(-c2nc(-c3cccc(OC)c3)c(-c3ccnc(Br)c3)[nH]2)cc1 | 45.2%
5 | O=C1c2ccccc2NC(n2sc3ccccc3c2=O)N1c1ccccc1 (stereo not given) | 95%
6 | CCCCNC(=O)Oc1ccc(/C(=C(\C)c2ccc(Cl)cc2)c2ccc(OCCN(CC)CC)cc2)cc1 | 81.4%
7 | O=C1CSC(c2c(Cl)cccc2Cl)N1c1nc(Cl)cc(=O)[nH]1 (stereo not given) | 95%
8 | O=C(CSc1nc2ccccc2[nH]1)Nc1cccc(Cl)c1 | 103%
9 | CCCCn1c(=O)c(-c2cc(-c3ccc(Cl)cc3)nc(-c3ccc(Cl)cc3)c2)cc2cc(Cl)ccc21 | 109%
10 | COc1ccc(CNC(=O)C(=O)[C@H](Cc2ccccc2)NC(=O)c2[nH]c3ccccc3c(=O)c2C)cc1 | 108%
11 | COc1cc(/C=C2\C(=O)Nc3ccc(Br)cc32)cc(OC)c1OC | 42.7%
12 | COc1ccc(C(=O)n2nc(-c3ccccc3)nc2N)cc1OC | 96.5%
13 | COc1nc2ccc(C)cc2cc1-c1nc2c(cnn2-c2ccccc2)c(=O)[nH]1 | 74.3%
14 | CCOC(=O)c1[nH]c(C)c(C(=O)OCc2ccccc2C#N)c1C | 14.9%
15 | CCCCn1c(=O)c(-c2cc(-c3ccc(Cl)cc3)nc(-c3ccc(Cl)cc3)c2)cc2ccc(Cl)cc21 | 95.9%
16 | O=C1CCC/C=C\C[C@H]2C=CC(=O)/C2=C/C[C@H](CCc2cccc(C(F)(F)F)c2)O1 | 1.09% (active)
17 | NS(=O)(=O)c1ccc(-n2nc(C(=O)N/N=C\c3ccc(F)cc3)cc2-c2ccc(Br)cc2)cc1 | 67.8%
18 | Cc1cccc2c1S/C(=C/c1ccc([N+](=O)[O-])cc1)C2=O | 110%
19 | CNCCCC12CCC(c3ccccc31)c1ccccc12 | 89.5%
20 | CN(C(=O)NCc1cccc(F)c1Cl)[C@H](COC(=O)Nc1cc2ccccc2cn1)CC(O)CO (stereo not given in full) | 98.6%

Row | Compound | growth
21 | [O-][n+]1c2ccccc2[n+]([O-])c2c3ccccc3[nH]c21 | 65.4%
22 | O=C(CCOCCNC(=O)COc1ccc2c(c1)OCC(c1ccc(F)cc1)C2=O)NCCCC(O)(P(=O)(O)O)P(=O)(O)O (stereo not given) | 107%
23 | Cc1nc2ccccc2n1-c1ncnc2c1CC(C)c1ccccc1N2C (stereo not given) | 67.8%
24 | Cc1ccc2nc(NC(=O)CSc3nc(Cl)c(C#N)c(-c4ccccc4)n3)sc2c1 | 102%
25 | CC/C=C\C[C@@H]1C/C=C2/C(=O)C=C[C@H]2C/C=C\CCCC(=O)O1 | 10.9%
26 | COc1cc(C)c(Cc2cnc(N)nc2N)cc1OC | 104%
27 | CNc1ccc(Nc2cccc(C)c2)c2c1C(=O)c1ccccc1C2=O | 98.8%
28 | Cc1cccc(OCC(O)CN2CCN(c3ccc(Cl)cc3)CC2)c1 (stereo not given) | 102%
29 | OC(c1ccccc1)C(NC(Cc1ccccc1)c1ccccc1)c1ccccc1 (stereo not given) | 82.6%
30 | CCCCn1c(-c2ccc(C(=O)O/N=C(\N)c3ccc(OC)cc3)cc2)nc(-c2ccccc2)c1-c1ccccc1 | -39.5% (active)
31 | C[N+]1=C(/C=C/c2ccc(O)c3ncccc23)C(C)(C)c2ccccc21 | 14.6%
32 | Cc1ccc(-c2nc(SCC(=O)Nc3nc(-c4ccc(Cl)cc4)cs3)[nH]c(=O)c2C#N)cc1 | 109%
33 | Nc1ccccc1-c1cc2c(c3c1[nH]c1ccccc13)CCCCC2 | 94.8%
34 | Cc1ccc2sc3c(NCCN)nc4ccccc4c3c(=O)c2c1 | 80.5%
35 | Cc1nc2ccccc2c(/C=C/c2ccccc2)c1C(=O)/C=C/c1ccc(C(F)(F)F)cc1 | -1.24% (active)
36 | C/C(=C\C(=O)c1ccc(Cl)cc1)c1ccc(Cl)cc1 | 103%
37 | Cc1nn(-c2ccccc2)c(-n2ccnc2)c1/C=N/Nc1nc(-c2ccc(F)cc2)cs1 | 79.2%
38 | CCN(CC)CCNc1nc2ccccc2c2c(=O)c3cc(Cl)ccc3sc12 | 27.1%
39 | c1ccc(OCc2nnc(-c3ccc(Oc4ccccc4)cc3)o2)cc1 | 96.9%
40 | CCCCCCCCCCCCCCCCCCOc1ccc(CC(=O)OCC[N+]2(C)CCCCC2)cc1 | 104%
